# Compounds with a hit are over-represented: about 6.9% of the library has one in this group of screens.
# Beta apoptosis: blocks beta cell apoptosis; INS-1E cytokine-induced death, ATP luminescence, 48 h; percent of positive-control rescue, neutral wells zero; hit rate 0.8% among 300,000; AID 435005; protection from apoptosis, % (concentration not given with the values);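 active = Every replicate reaches about 75%, or at least half do and their mean reaches it too, limit read from the data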;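 note: 0% = cytokine-treated negative control wells and 100% = positive control rescue; higher means more ATP so stronger rescue from cytokine killing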
# MPTP inh: permeability transition pore inhibition; hit rate 1.4% among 360,000; AID 602449; isolated mouse mitochondria, Ca2+ swelling absorbance, 30 min; inhibition, % at 10 µM;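 active = inhibition of 50% or more, scaled per plate between neutral and stimulator controls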;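 note: 0% = DMSO wells given calcium and 100% = 1 mM EGTA wells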
# SKKanGAS inh: blocks kanamycin growth of S. pyogenes SKKanGAS strain. BacTiter-Glo, 6 h. inhibition, % at 7.5 µM. hit rate 1.3% among 300,000;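 active = mean replicate score, as percent of positive control median, at least 50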;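 note: strain carries kanamycin resistance gene driven by streptokinase promoter and grows in 40 µg/ml kanamycin; loss of luminescence reflects streptokinase promoter inhibition or plain growth inhibition; 0% = median of DMSO wells and 100% = positive control at its reference dose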
# Mdm2 MdmX PPI: inhibitors of human Mdm2/MdmX interaction | O15151+Q00987 | SaOS-2 split-luciferase Mdm2/MdmX complementation, luminescence | inhibition, % at 8 µM | hit rate 3% among 330,000 | AID 485346;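 active = inhibition of at least 50% at 8 µM in the primary screen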
# GRIN3A LBD mod: modulates the human NR3A ligand-binding domain; NR3A LBD differential scanning fluorimetry, Tm shift; 0% = protein alone, 100% = glycine-bound protein; Tm shift relative to glycine control, % at 25 µM; hit rate 2.5% among 340,000;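 active = melting temperature shift of at least 10% of the positive control shift, at one fixed dose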
# CSC inhib: cancer stem cell inhibition | cancer stem cell-like cells viability, luminescence | inhibition, % at 7.5 µM | hit rate 1.1% among 300,000 | AID 2717; in the data active = inhibition above about 75%; tested in HMLE shEcad cells
# Numbers without * were called inactive; x = no result shown.
SMILES,Beta apoptosis,MPTP inh,SKKanGAS inh,Mdm2 MdmX PPI,GRIN3A LBD mod,CSC inhib
Cc1cc(C(=O)OC(C(=O)Nc2ccc(C)c(Cl)c2)c2ccccc2)c(C)o1 (configuration not stated),-1,17,9,x,26*,54
O=C(NCc1cccc(Cl)c1)c1cccc2c(-c3cccnc3)coc12,x,5,x,x,x,x
O=C(NNc1ccccc1[N+](=O)[O-])Nc1ccccc1,-8,3,5,14,1,6
CCOc1cc(CNC(C)(C)C)ccc1OCC(=O)Nc1cccc(C(F)(F)F)c1,2,2,-4,8,0,8
CCCOc1ccc(-c2nc(OC)c3ccccc3n2)cc1,6,4,56*,19,0,26
Cc1cc(C)c(C#N)c(SCC(=O)Nc2c(C)n(C)n(-c3ccccc3)c2=O)n1,-6,0,x,19,-10,-5
CC(C(=O)Nc1ccc(C#N)cc1)N1CCN(C(=O)C2CC2)CC1 (configuration not stated),-2,0,x,13,0,x
CCc1nnc(NC(=O)c2nc(Cl)ccc2Cl)s1,-4,2,1,8,-1,-23
CN(C)CCNC(=S)Nc1ccc(-c2nc3ccccc3[nH]2)cc1,-1,-1,-6,-75,5,-18
Cc1ccc(C(=O)N/C(=C\c2cn(S(=O)(=O)N(C)C)c3ccccc23)C(=O)NCCN2CCOCC2)cc1,x,-1,2,20,-1,x
O=C1/C(=C/c2ccc(Br)cc2)Oc2cc(O)ccc21,-3,32,5,-29,16*,47
CC12OC1C1(O)CCCC1=CC2=O (configuration not stated),2,x,2,-40,x,-14
Cc1csc(NC(=O)CCCNC(=O)c2ccc(Cl)cc2)n1,1,0,x,23,1,x
CCOc1nc(-c2ccc(OC)cc2)ccc1-c1noc(C)n1,-9,0,2,13,25*,4
O=C(NN1CC(C(=O)OCc2ccccc2F)CC1=O)c1ccccc1 (configuration not stated),2,0,-5,-17,-1,7
CCc1nc(N2CCCCC2C)c2oc3ccccc3c2n1 (configuration not stated),15,1,27,48,3,102*
COc1ccc(OCC(=O)Nc2ccc3oc(-c4ccncc4)nc3c2)cc1,-9,4,-1,-5,-10,-1
COc1cc(/C=C/c2nc3ccccc3c(=O)[nH]2)cc(Br)c1O,6,1,7,33,23*,-11
Cc1ccc2nc(N3C(=O)C(O)=C(C(=O)c4ccco4)C3c3cccs3)sc2c1 (configuration not stated),-1,2,52*,-79,0,34
O=C(CSc1nc(Cc2ccccc2)nc2ccccc12)Nc1nc2c(s1)CCCC2,x,-1,19,-17,-11,x
Cc1cccc(C)c1OCc1cc(C(=O)N2CC3C[C@@H]4CC2C[C@H](C3)C4)no1,3,-1,17,-84,2,107*
C/C(=N\Nc1cc(C)nc(-c2ccccc2)n1)c1cccc([N+](=O)[O-])c1,21,1,14,8,17*,-15
COc1ccccc1Sc1nc(-c2ccccn2)ncc1OC,32,-1,83*,27,0,3
COc1cccc(C(=O)/C=C/c2ccc(N3CCCCC3)c([N+](=O)[O-])c2)c1,-2,2,30,11,2,86*
